The values that follow come from PubChem BioAssay (NCATS).

Values without a mark were called inactive.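 How the source made its calls: active means compounds whose dose series gives a full or clear partial fitted curve of increased nuclear translocation; inconclusive means weak partial curve or effect only at the top dose; inactive means no dose-dependent translocation response.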 Where only a bound is given, the exact number is not on record here.
Potency means the concentration at half of the fitted maximal effect.

For this assay, the target named is Glucocorticoid receptor (Homo sapiens) (UniProt P04150). Briefly: GR-GFP Redistribution (AID 450). The note with it: U2OS GR-GFP nuclear translocation, laser cytometry, 2 h. An excerpt: NIH Molecular Libraries Screening Centers Network [MLSCN]
Chain of Glucocorticoid receptor (Homo sapiens) (P04150 whole entry, looked up): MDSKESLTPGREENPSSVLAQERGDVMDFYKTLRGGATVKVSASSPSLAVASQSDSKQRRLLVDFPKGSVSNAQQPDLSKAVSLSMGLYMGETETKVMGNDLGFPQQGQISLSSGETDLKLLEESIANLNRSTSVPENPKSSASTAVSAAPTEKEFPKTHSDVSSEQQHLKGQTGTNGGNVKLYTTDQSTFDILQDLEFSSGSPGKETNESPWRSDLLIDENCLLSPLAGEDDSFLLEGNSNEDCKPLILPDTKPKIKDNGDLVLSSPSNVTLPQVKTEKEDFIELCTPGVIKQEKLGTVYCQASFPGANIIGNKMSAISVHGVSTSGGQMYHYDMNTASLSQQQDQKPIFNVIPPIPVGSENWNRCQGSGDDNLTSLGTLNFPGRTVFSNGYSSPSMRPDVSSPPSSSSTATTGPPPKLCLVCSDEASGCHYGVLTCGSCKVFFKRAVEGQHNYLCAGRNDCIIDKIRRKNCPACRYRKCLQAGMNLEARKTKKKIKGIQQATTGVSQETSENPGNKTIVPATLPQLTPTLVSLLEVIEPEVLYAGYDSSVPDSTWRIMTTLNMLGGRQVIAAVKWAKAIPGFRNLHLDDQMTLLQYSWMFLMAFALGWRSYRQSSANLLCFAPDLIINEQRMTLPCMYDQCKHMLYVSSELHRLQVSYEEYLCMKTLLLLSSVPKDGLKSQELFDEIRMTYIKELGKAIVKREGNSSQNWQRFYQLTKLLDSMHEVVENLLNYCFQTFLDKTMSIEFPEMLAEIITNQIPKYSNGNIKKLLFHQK
NIH Chemical Genomics Center [NCGC]
The glucocorticoid receptor (GR) Redistribution assay (BioImage) enables the visualization of GR cytoplasmic to nuclear translocation by the use of a GR-GFP fusion. GR is normally cytosolic, however ligands such as dexamethasone, cause nuclear translocation where the protein binds to response elements and interacts with various co-factors to modulate transcription. Because both functional agonists and antagonists can induce nuclear translocation, this assay can detect ligands regardless of their effects on gene expression. GR-GFP expressing U20S cells were used here. Dexamethasone was the positive control for translocation and data normalization. Detection of nuclear translocation was performed in 1536-well plates using the Acumen laser scanning plate cytometer (TTP LabTech). Validation of this assay and a detailed protocol have been described.
NCGC Assay Protocol Summary:
GR-GFP U2OS cells were maintained in DMEM with Glutamax and high glucose, 1% v/v penicillin-streptomycin, and 0.5 mg/mL Geneticin. For cell culture, 10% […] fetal bovine serum (FBS) was used (Invitrogen #26140-079). For cell plating 10% dextran, charcoal-stripped FBS (Hyclone SH30068.03) was used. U2OS cells were trypsin treated, suspended in medium, and passed through a 40 um basket filter. The cells were seeded at 600 cells/5 uL/well into clear-bottom black sided 1536-well plates and incubated for approximately 20 hrs, 37degC, 5%, CO2 in a tissue culture incubator. Twenty-three nL of compound was delivered by pin tool and the plates were incubated as above for 2 hrs. The compounds were tested as a 7-point titration ranging from 46 uM to 0.6 nM. The cells were fixed using the Kalypsys Washer/Dispenser station. The fixing protocol involved aspiration of the cell media, addition of 6 uL/well of PBS, aspiration of PBS, addition of 5uL/well of 100% methanol, aspiration of methanol, and addition of 3 uL/well PBS with 1.5 uM propidium iodide (PI). The plates were read by the Acumen Explorer using a 1 x 8 um scan of the whole well area. PI fluorescence triggered the collection of PI and GFP signals. A nuclei population was defined by a 10 to 100 um width and depth filter that eliminated small and large fluorescent particles. Two subpopulations of nuclei were then defined by peak intensity of GFP fluorescence to obtain translocated and untranslocated objects. The number of translocated objects was used for data normalization.
Keywords: NIH Roadmap, MLSCN, MLI, MLSMR, sOGT, qHTS, NCGC
Regarding `COc1ccccc1CCn1c(=O)c(C)nc2cncnc21`, the Potency is greater than 9.22 µM. For `CC(=O)NCCNc1ncnc2ccc(-c3ccccc3C(F)(F)F)cc12`, the Potency was greater than 46 µM.

Turning to `Cn1c(=O)c2c(ncn2C[C@@H](O)CO)n(C)c1=O`, the Potency was greater than 20.6 µM.

For `COc1ccc(Oc2ncc3nc(-c4ccc(Cl)cc4)c(=O)n(C)c3n2)cc1`, the Potency is greater than 9.22 µM. The figure for `COc1ccc(-c2nc3cnc(N4CCOCC4)nc3n(Cc3cccc(OC)c3)c2=O)cc1` is greater than 9.22 µM; for `COc1ccccc1-c1nccc(NCc2cccnc2)n1` it is greater than 46 µM; for `CN(C)Cc1ccccc1-c1nccc(N(C)Cc2ccco2)n1` it is greater than 46 µM. Next, `COc1ccc(CNc2ccnc(-c3cccc(C#N)c3)n2)c(OC)c1`: greater than 46 µM; `Cc1ccccc1-c1cc(-n2ccnc2)ncn1`: greater than 46 µM; `COc1ccc(CNc2ncnc3ccc(-c4ccoc4)cc23)c(OC)c1`: greater than 46 µM.

In the case of `O=c1c(-c2cc(F)cc(F)c2)nc2cnc(Oc3ccccc3)nc2n1C[C@H]1CCCO1`, the Potency was greater than 9.22 µM.

Consider `CN(Cc1ccco1)c1ccnc(-c2ccoc2)n1`, for which the Potency is greater than 46 µM. Next, `CC(=O)NCCNc1ncncc1-c1ccccc1CN(C)C`: greater than 46 µM; `O=c1c(-c2ccccc2)nc2cnc(N3CCOCC3)nc2n1Cc1cccs1`: greater than 9.22 µM. `CCNc1ncc2ncc(=O)n(C)c2n1`: the Potency was greater than 9.22 µM. Next, `COCCn1c(=O)c(-c2ccc(OC)cc2)nc2cnc(Oc3ccc(OC)cc3)nc21`: greater than 9.22 µM. `c1ccc(Nc2ncnc3ccc(-c4ccoc4)cc23)cc1`: the Potency is greater than 46 µM.

For the compound `FC(F)(F)c1ccccc1-c1cncnc1Nc1ccccc1`, the Potency was greater than 46 µM. Next, `CN(C)C(=O)c1ccc(-c2ccc3ncnc(N4CCOCC4)c3c2)cc1`: greater than 46 µM. Next, `COc1cccc(Cn2c(=O)c(CCc3ccccc3)nc3cnc(N4CCOCC4)nc32)c1`: greater than 9.22 µM; `Nc1nc2n[nH]nc2c(=O)[nH]1`: greater than 20.6 µM.

With `O=c1[nH]c(=O)n([C@@H]2C[C@H](O)[C@H](CO)O2)cc1I`, the Potency was greater than 20.6 µM.

Turning to `CN(C)c1ncc2nc(-c3cccc(C#N)c3)c(=O)n(C[C@H]3CCCO3)c2n1`, the Potency was greater than 9.22 µM. Next, `COc1ncc2ncc(=O)n(Cc3ccc(F)cc3)c2n1`: greater than 9.22 µM.

For `CN1CCN(c2ncc3ncc(=O)n(-c4ccccc4)c3n2)CC1`, the Potency is greater than 9.22 µM. For the compound `COCCn1c(=O)c(-c2cccs2)nc2cnc(Nc3ccccc3)nc21`, the Potency was greater than 9.22 µM. Next, `COc1cccc(Nc2ncc3nc(C)c(=O)n(CCC#N)c3n2)c1`: greater than 9.22 µM; `NS(=O)(=O)c1cc([C@@]2(O)NC(=O)c3ccccc32)ccc1Cl`: greater than 20.6 µM; `COc1cccc(Nc2ncc3nc(-c4ccc(Cl)cc4)c(=O)n(CCC#N)c3n2)c1`: greater than 9.22 µM. With `COCCn1c(=O)c(-c2cn(C)c3ccccc23)nc2cnc(Oc3ccccc3)nc21`, the Potency was greater than 9.22 µM. Next, `Oc1cc2c(c(Cl)c1O)CCNC[C@H]2c1ccccc1`: greater than 46 µM. The figure for `CNc1ncnc2ccc(-c3ccccc3C#N)cc12` is greater than 46 µM; for `CN1CCN(c2ncc3nc(-c4cn(C)c5ccccc45)c(=O)n(C)c3n2)CC1` it is greater than 9.22 µM.

Take `CCNc1ncc2nc(-c3ccc(Cl)cc3)c(=O)n(C)c2n1`: the Potency is greater than 9.22 µM. The figure for `Cc1cnc(CNc2cc(-c3ccc(N(C)C)cc3)ncn2)cn1` is greater than 46 µM; for `CS(=O)(=O)Nc1cccc(-c2ccc3ncnc(NCc4cccs4)c3c2)c1` it is greater than 46 µM; for `COCCn1c(=O)c(-c2ccc(F)cc2)nc2cnc(Oc3cccc(Cl)c3)nc21` it is greater than 9.22 µM. The figure for `COc1ncc2nc(CCc3ccccc3)c(=O)n(CCC#N)c2n1` is greater than 9.22 µM. The figure for `NC(=NCc1ccc(Cl)c(Cl)c1)NC(=O)c1nc(Cl)c(N)nc1N` is greater than 46 µM. Regarding `CN(C)C(=O)c1ccc(-c2cncnc2Nc2ccccc2)cc1`, the Potency was greater than 46 µM.
